# Bioassay records deposited in PubChem BioAssay by National Center for Advancing Translational Sciences (NCATS).
# An excerpt weighted towards active compounds, which were near 18% of everything screened.
# DT40 TDP1 no CPT = qHTS for Inhibitors of human tyrosyl-DNA phosphodiesterase 1 (TDP1): qHTS in cells in absence of CPT | DT40 Tdp1-/- hTDP1 cells, no CPT, ATP luminescence, 48 h | Potency, µM (titrated, usually from 46.2 µM), for the others: top-dose activity change, negative = growth inhibition, actives largely listed as inhibitors | actives 15% (n = 420,000); also: nearly all actives have a fitted effect of over 55% in size
#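 Chicken DT40 Tdp1-/- cells stably complemented with human TDP1 were seeded at 400 cells/well with DMSO in place of 20 nM camptothecin. After compound pinning, cells grew at least 48 hr at 37 °C; viability read by CellTiter-Glo luminescence.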
# KAT2A inh = GCN5L2 (KAT2A) acetyltransferase inhibition; GCN5L2 HAT assay, ThioGlo1 CoA-SH fluorescence; actives 0.21% (n = 390,000); Potency, µM (series often up to 58.9 µM), for inactives: at the top dose activity change, negative = inhibition, actives largely listed as inhibitors
#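 qHTS, 1536-well. 20nM enzyme, pH 7.5 HEPES/EDTA/Tween-20 buffer; 15 min compound preinc., RT. Start: 75uM H3(1-25), 70uM AcCoA, 50uM ThioGlo1. Read Ex340/Em540 at t=0 (autofluorescence flag) and t=20 min.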
# PLK1 PBD block = blocks phosphopeptide binding to human PLK1 polo-box domain; P53350; Plk1 PBD binding of FITC phosphopeptide, fluorescence polarization; Potency, µM, inactives show max response, negative = inhibition, actives largely listed as inhibitors; actives 2.8% (n = 360,000); AID 720504; also: series mostly up to about 57 µM; nearly all actives have a fitted effect of over 65% in size
# TDP1 block = blocks human tyrosyl-DNA phosphodiesterase 1. Q9NUW8. recombinant TDP1, AlphaScreen DNA substrate cleavage. Potency, µM (doses to about 130 µM), without a hit: at the highest dose activity change, negative = inhibition, usual class: inhibitors. actives 0.28% (n = 350,000). AID 485290; also: nearly all actives have a fitted effect of over 40% in size
#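 Signal: AlphaScreen proximity between streptavidin donor and anti-FITC acceptor beads on intact substrate. Reaction: Tdp1 1 nM, substrate 15 nM final, 5 min RT after 15 min compound preincubation.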
# TDP1 cell CPT = DT40-hTDP1 cell growth loss with CPT; AID 686979; actives 12% (n = 420,000); chicken DT40 Tdp1-/-;hTDP1 cells + 20 nM CPT, ATP luminescence, 48 h; Potency, µM (top dose mostly 46.2 µM), for inactives: top-dose activity change, negative = growth inhibition, most hits filed as inhibitors; also: nearly all actives have a fitted effect of over 55% in size
#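 Chicken DT40 Tdp1-/- cells complemented with human TDP1, 400 cells/well, exposed to compounds plus 20 nM camptothecin for at least 48 h at 37 C; viability read as ATP content by CellTiter-Glo luminescence.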
# VDR inh = blocks the human vitamin D receptor; VDR-SRC2-3 peptide fluorescence polarization, 2 h; Potency, µM, without a hit: max response, negative = inhibition, actives largely listed as inhibitors; actives 0.93% (n = 400,000); AID 504847
#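 Compounds are added to VDR with labelled SRC2-3 coactivator peptide and held 2 h at room temperature. Inhibition of the VDR–peptide interaction is then read as a change in fluorescence polarization.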
# * = called active by the depositor; u = inconclusive; x = not tested or not shown. Calls follow the shape of the dose curve; as a rule, active = well fitted curve in the direction sought with a large enough effect; inconclusive = small, poorly fitted or top-dose-only effect, or another doubt; inactive = no such curve, though single readings can be large; an effect the other way counts as inactive or inconclusive. % is scaled to controls: 0 for no effect and ±100 for the full control effect; potency is read from the fitted curve at half-maximal effect.
SMILES,DT40 TDP1 no CPT,KAT2A inh,PLK1 PBD block,TDP1 block,TDP1 cell CPT,VDR inh
Cc1ccc(C)c(NC(=O)CCCN2C(=O)C(c3ccccc3)Oc3cccnc32)c1 (stereo unspecified),23µM*,4%,x,0%,18µM*,16%
Cc1cccc(C(=O)Nc2ccc(C(=O)c3ccncc3)cc2)c1,15µM*,x,0%,x,u,x
CCOC(=O)Cc1cc(=O)n2[nH]cc(-c3ccc(Cl)cc3)c2n1,-18%,-6%,-4%,11%,u,40%
CCCCCCCCC/C=C/CC1CC(=O)OC1=O (stereo unspecified),x,x,x,5%,x,x
Cc1cc(C(=O)N/N=C/c2ccc(O)c(O)c2O)c(C)n1-c1ccccc1,3.3µM*,u,6.7µM*,0%,4.6µM*,-21%
Cn1cc(C(=O)NCc2ccccc2)c(=O)c2cc(S(=O)(=O)N3CCOCC3)ccc21,-2%,-6%,x,-7%,-1%,8%
CCCCCCCCCCC[N+](C)(C)CC/C=C1/c2ccccc2Sc2ccc(Cl)cc21,2.6µM*,-10%,u,x,5.8µM*,-21%
O=C(Nc1ccc(N2CCOCC2)c(S(=O)(=O)Nc2ccccc2Cl)c1)c1ccc(=O)[nH]n1,16µM*,x,-4%,x,u,-11%
CCCCOc1ccc(C(=O)NCC(=O)NC2CCC(C)CC2)cc1 (stereo unspecified),-13%,-17%,-11%,-3%,3%,-6%
O=C(Cc1nnc(-c2cc3ccccc3[nH]2)s1)Nc1cc(C(F)(F)F)ccc1Cl,x,x,x,0%,x,x
CCCCc1nc2ccccc2n1CC(=O)N(COCC)c1c(C)cccc1CC,u,-7%,x,x,u,-1%
CCOc1ccc(NC(=O)CSc2nc(N3CCOCC3)nc(N3CCOCC3)n2)cc1,-7%,1%,-1%,3%,3%,-13%
CC(C)=NOc1nc(N(C)C)nc(N2CCOCC2)n1,u,-2%,30µM*,1%,u,u
N=c1c2c(n(Cc3ccc(Br)cc3)c3c1CCC3)CCCC2,0.52µM*,3%,u,1%,0.92µM*,-6%
Cc1cc(S(=O)(=O)NCCc2csc(-c3cccc(F)c3)n2)ccc1F,1.3µM*,-5%,x,1%,u,3%
COc1ccc(CCC(=O)OCC(=O)Nc2sccc2C(N)=O)cc1OC,u,0%,-4%,-3%,u,5%
CN(C)CCNC(=O)c1cccc(-c2cnc3c(NC=O)cc(/C=C/c4ccccc4)cn23)c1,5.2µM*,x,-13%,x,3.7µM*,x
CCC(Sc1nc2cc(OC)c(OC)cc2c(=O)n1Cc1ccc(Cl)cc1)C(=O)NCCOC (stereo unspecified),-7%,-4%,x,3%,-4%,11%
OCC1(Cc2ccc(Cl)cc2)CCN(Cc2ccccc2F)CC1,u,-3%,-4%,3%,u,-22%
O=Cc1cccc(Oc2ccc([N+](=O)[O-])cc2[N+](=O)[O-])c1,7.3µM*,0%,-7%,5%,u,-15%
CC(C)CC(=O)N1CCN(C(=O)c2ccc(-c3ccccc3)cc2)CC1,23µM*,-4%,-4%,4%,u,-19%
COCOc1cc(O)c(C(=O)/C=C/c2ccccc2)c(OCOC)c1,18µM*,x,-8%,x,15µM*,u
CN(C)S(=O)(=O)c1cccc(NC(=S)NN=C(Cc2ccccc2)Cc2ccccc2)c1,5.2µM*,-4%,1%,4%,5.8µM*,-19%
